The whole screen tested about 5,500 compounds, of which about 2,000 (36%) were called active. Inconclusive results (about 18%) are left out. No stated cut-off is given here; in the data, active means normalized growth mostly below about 0.91 (no sharp cut-off); inconclusive means no clear call, values can overlap the other calls; inactive means mostly above about 0.92. The list shows a part of the results.
Experiment: chemical genetic growth profiling, strain panel (AID 1159580);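 further: tested at 20 µM; growth read once vehicle control cultures reached saturation at 30 °C; 1 = growth at the plate median or of vehicle wells; lower values mean less growth of the strain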
Settings: growth OD

Measured: normalized growth

COC(C)(C)CCC[C@H](C)C/C=C/C(C)=C/C(=O)OC(C)C
inactive: S. cerevisiae deletion strains, locus YJR075W, strain HOC1, active compounds read low 1.02 | S. cerevisiae deletion strains, locus YKL009W, strain mrt4, active compounds read low 0.979 | S. cerevisiae deletion strains, locus YKL068W, active compounds read low 1.01 | S. cerevisiae deletion strains, locus YKL085W, strain MDH1 (second series), active compounds read low 1 | S. cerevisiae deletion strains, locus YKL085W, strain MDH1, active compounds read low 1 | S. cerevisiae deletion strains, locus YKL160W, strain elf1, active compounds read low 1.02 | S. cerevisiae deletion strains, locus YKL190W, strain CNB1, active compounds read low 0.985 | S. cerevisiae deletion strains, locus YKR001C, strain vps1, active compounds read low 1.03 | S. cerevisiae deletion strains, locus YKR026C, strain gcn3, active compounds read low 1.02 | S. cerevisiae deletion strains, locus YKR091W, strain srl3, active compounds read low 1.02 | S. cerevisiae deletion strains, locus YLL001W, strain dnm1, active compounds read low 1.01 | S. cerevisiae deletion strains, locus YLL026W, active compounds read low 1.01 | S. cerevisiae deletion strains, locus YLL041C, strain sdh2, active compounds read low 1 | S. cerevisiae deletion strains, locus YLR027C, strain aat2, active compounds read low 1.01 | S. cerevisiae deletion strains, locus YLR039C, strain RIC1, active compounds read low 1.04 | S. cerevisiae deletion strains, locus YLR058C, strain SHM2, active compounds read low 1 | S. cerevisiae deletion strains, locus YLR102C, strain apc9, active compounds read low 1.02 | S. cerevisiae deletion strains, locus YLR113W, strain HOG1, active compounds read low 0.971 | S. cerevisiae deletion strains, locus YLR221C, strain rsa3, active compounds read low 0.973 | S. cerevisiae deletion strains, locus YLR258W, strain gsy2, active compounds read low 1.03 | S. cerevisiae deletion strains, locus YLR262C, strain YPT6 (second series), active compounds read low 0.953 | S. cerevisiae deletion strains, locus YLR262C, strain YPT6, active compounds read low 1.06 | S. cerevisiae deletion strains, locus YLR268W, strain sec22, active compounds read low 1.05 | S. cerevisiae deletion strains, locus YLR320W, strain mms22, active compounds read low 0.992 | S. cerevisiae deletion strains, locus YLR330W, strain CHS5, active compounds read low 1.01 | S. cerevisiae deletion strains, locus YLR342W, strain FKS1 (second series), active compounds read low 1.02 | S. cerevisiae deletion strains, locus YLR342W, strain FKS1, active compounds read low 1.01 | S. cerevisiae deletion strains, locus YLR357W, strain rsc2, active compounds read low 1.01 | S. cerevisiae deletion strains, locus YLR370C, strain arc18, active compounds read low 0.997 | S. cerevisiae deletion strains, locus YLR371W, strain rom2, active compounds read low 1.04 | S. cerevisiae deletion strains, locus YLR384C, strain iki3, active compounds read low 1 | S. cerevisiae deletion strains, locus YLR418C, strain cdc73, active compounds read low 1.05 | S. cerevisiae deletion strains, locus YML016C, strain PPZ1, active compounds read low 1.02 | S. cerevisiae deletion strains, locus YML032C, strain rad52, active compounds read low 1.03 | S. cerevisiae deletion strains, locus YML120C, strain ndi1, active compounds read low 1.01 | S. cerevisiae deletion strains, locus YML124C, strain tub3, active compounds read low 1.03 | S. cerevisiae deletion strains, locus YMR058W, strain fet3, active compounds read low 1.01 | S. cerevisiae deletion strains, locus YMR078C, strain ctf18, active compounds read low 1.02 | S. cerevisiae deletion strains, locus YMR125W, strain sto1, active compounds read low 1.02 | S. cerevisiae deletion strains, locus YMR129W, active compounds read low 1.01 | S. cerevisiae deletion strains, locus YMR205C, strain PFK2, active compounds read low 0.979 | S. cerevisiae deletion strains, locus YMR223W, strain ubp8, active compounds read low 1.02 | S. cerevisiae deletion strains, locus YMR231W, strain pep5, active compounds read low 1.03 | S. cerevisiae deletion strains, locus YMR263W, strain SAP30, active compounds read low 1.01 | S. cerevisiae deletion strains, locus YMR307W, strain GAS1, active compounds read low 1 | S. cerevisiae deletion strains, locus YNL067W, strain RPL9B, active compounds read low 1.01 | S. cerevisiae deletion strains, locus YNL071W, strain lat1, active compounds read low 1.01 | S. cerevisiae deletion strains, locus YNL128W, strain TEP1, active compounds read low 1.01 | S. cerevisiae deletion strains, locus YNL153C, strain GIM3, active compounds read low 1.01 | S. cerevisiae deletion strains, locus YNL183C, strain NPR1, active compounds read low 0.891 | S. cerevisiae deletion strains, locus YNL209W, strain ssb2, active compounds read low 0.998 | S. cerevisiae deletion strains, locus YNL233W, strain BNI4, active compounds read low 1.02 | S. cerevisiae deletion strains, locus YNL248C, strain rpa49, active compounds read low 0.996 | S. cerevisiae deletion strains, locus YNL250W, strain rad50, active compounds read low 1.03 | S. cerevisiae deletion strains, locus YNL271C, strain bni1, active compounds read low 1.03 | S. cerevisiae deletion strains, locus YNL298W, strain CLA4, active compounds read low 1.03 | S. cerevisiae deletion strains, locus YNL307C, strain MCK1, active compounds read low 1.04 | S. cerevisiae deletion strains, locus YNL322C, strain KRE1 (second series), active compounds read low 1.05 | S. cerevisiae deletion strains, locus YNL322C, strain KRE1, active compounds read low 1 | S. cerevisiae deletion strains, locus YNR049C, strain mso1, active compounds read low 1.02 | S. cerevisiae deletion strains, locus YNR052C, strain pop2, active compounds read low 1.02 | S. cerevisiae deletion strains, locus YOL006C, strain TOP1, active compounds read low 1.07 | S. cerevisiae deletion strains, locus YOL012C, strain htz1 1.31 | S. cerevisiae deletion strains, locus YOL147C, strain pex11, active compounds read low 1.02 | S. cerevisiae deletion strains, locus YOR001W, strain rrp6, active compounds read low 0.987 | S. cerevisiae deletion strains, locus YOR061W, strain CKA2, active compounds read low 1.01 | S. cerevisiae deletion strains, locus YOR069W, strain VPS5, active compounds read low 1 | S. cerevisiae deletion strains, locus YOR070C, strain gyp1, active compounds read low 0.993 | S. cerevisiae deletion strains, locus YOR080W, strain dia2, active compounds read low 1.02 | S. cerevisiae deletion strains, locus YOR083W, strain WHI5, active compounds read low 1.01 | S. cerevisiae deletion strains, locus YOR106W, strain vam3, active compounds read low 0.948 | S. cerevisiae deletion strains, locus YOR136W, strain idh2, active compounds read low 1.02 | S. cerevisiae deletion strains, locus YOR144C, strain elg1, active compounds read low 1.02 | S. cerevisiae deletion strains, locus YOR184W, strain ser1, active compounds read low 1.04 | S. cerevisiae deletion strains, locus YOR231W, strain MKK1, active compounds read low 0.984 | S. cerevisiae deletion strains, locus YOR265W, strain rbl2, active compounds read low 1.03 | S. cerevisiae deletion strains, locus YOR270C, strain vph1, active compounds read low 0.931 | S. cerevisiae deletion strains, locus YOR290C, strain snf2, active compounds read low 1.08 | S. cerevisiae deletion strains, locus YOR316C, strain cot1, active compounds read low 1.02 | S. cerevisiae deletion strains, locus YPL051W, strain arl3, active compounds read low 1 | S. cerevisiae deletion strains, locus YPL055C, strain LGE1, active compounds read low 1.01 | S. cerevisiae deletion strains, locus YPL078C, strain atp4, active compounds read low 1 | S. cerevisiae deletion strains, locus YPL106C, strain sse1, active compounds read low 1.05 | S. cerevisiae deletion strains, locus YPL240C, strain hsp82, active compounds read low 1.01 | S. cerevisiae deletion strains, locus YPL241C, strain CIN2, active compounds read low 0.999 | S. cerevisiae deletion strains, locus YPL256C, strain CLN2, active compounds read low 0.992 | S. cerevisiae deletion strains, locus YPR119W, strain clb2, active compounds read low 1.02 | S. cerevisiae deletion strains, locus YPR141C, strain kar3, active compounds read low 1.03 | S. cerevisiae deletion strains, locus YPR163C, strain tif3, active compounds read low 1.04 | S. cerevisiae deletion strains, locus YPR167C, strain met16, active compounds read low 1.02 | S. cerevisiae deletion strains, strain wtn01, active compounds read low 1.05 | S. cerevisiae strains, strain wild type, active compounds read low 1.01

From PubChem BioAssay AID1159580 (chemical genetic matrix, 2015)
